Source: PubChem BioAssay (EPA / NIEHS)
Records with an inconclusive call do not appear. Calls of active or inactive are those of the source. How the source made its calls, unless noted: active means hit-call score of the fitted dose curve at least 0.9, where 1 is the maximum; inactive means score below 0.9.

What was measured:
[1] = read-out: Monocyte Chemoattractant Protein-1 (MCP1), CCL2 (gene 6347); test: BSK_SAg_MCP1: BioMAP Diversity Plus: SAg Assay for Monocyte Chemoattractant Protein-1 (MCP1) Biomarker Activity (AID 2283090); details: primary human HUVEC with PBMC; actives raise or lower the signal
How it was run: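 MCP-1 levels in the endothelial–PBMC SAg co-culture were quantified by ELISA at 24 h post-dosing; both increases and decreases versus DMSO scored. Cytotoxicity monitored by SRB total protein in parallel cultures.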

[2] = read-out: E-selectin (Homo sapiens) (UniProt P16581); test: BSK_SAg_Eselectin: BioMAP Diversity Plus: SAg Assay for Eselectin Biomarker Activity (AID 2283091); details: primary human HUVEC with PBMC; actives raise or lower the signal
How it was run: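 HUVEC co-cultured with PBMC, compound dosed then read at 24 h; E-selectin measured by ELISA. Activity fitted bidirectionally against DMSO as negative control and baseline.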

[3] = read-out: Monokine induced gamma interferon (MIG), CXCL9 (gene 4283); test: BSK_SAg_MIG: BioMAP Diversity Plus: SAg Assay for Monokine induced gamma interferon (MIG) Biomarker Activity (AID 2283092); details: primary human HUVEC with PBMC; actives raise or lower the signal
How it was run: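 Measures CXCL9 protein by ELISA in a human vascular primary-cell co-culture (umbilical vein endothelium with PBMC) 24 h after chemical addition. Activity is scored up or down from the DMSO control.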

[4] = BSK_SAg_PBMCCytotoxicity: PBMC Cytotoxicity Assessment in the BioMAP Diversity Plus: SAg Assay (AID 2283093); details: primary human HUVEC with PBMC;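 further: PBMC viability measured as Alamar Blue reduction fluorescence at 546/580 nm; fitted both ways against DMSO so a hit may be loss or gain of signal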;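 on AC50: PBMC superantigen activated with SEB plus TSST-1 one hour after compound addition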
How it was run: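 HUVEC/PBMC co-culture; PBMC exposed to chemical 1 h before SEB and TSST-1 activation (20 ng/mL each), incubated 90 h, then Alamar Blue 6 h, fluorescence 546/580 nm. Bidirectional fit versus DMSO baseline.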

[5] = read-out: Interleukin-8 (IL8), CXCL8 (gene 3576); test: BSK_SAg_IL8: BioMAP Diversity Plus: SAg Assay for Interleukin-8 (IL8) Biomarker Activity (AID 2283094); details: primary human HUVEC with PBMC; actives raise or lower the signal
How it was run: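 Human umbilical vein endothelial cells co-cultured with PBMC, stimulated with superantigen; IL-8 measured by ELISA 24 h after chemical dosing. Bidirectional fitting versus DMSO; SRB staining in parallel cultures tracks cytotoxicity.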

[6] = BSK_SAg_Proliferation: Cell Proliferation Assessment in the BioMAP Diversity Plus: SAg Assay (AID 2283095); details: primary human HUVEC with PBMC
How it was run: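 Human umbilical vein endothelial cells co-cultured with PBMC; sulforhodamine B total-protein staining (0.1% SRB after 10% TCA fixation, absorbance 560 nm) at 96 h in sub-confluent culture. Fitted bidirectionally against DMSO.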

[7] = BSK_SAg_SRB: Viability Assessment in the BioMAP Diversity Plus: SAg Assay (AID 2283096); details: primary human HUVEC with PBMC;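 further: cells read one day after compound addition; hits may be either gain or loss of signal compared with DMSO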
How it was run: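 Human umbilical vein endothelial cells co-cultured with PBMC, read 24 h after compound dosing. Total protein measured by sulforhodamine B staining (0.1% SRB after 10% TCA fixation, absorbance 560 nm); bidirectional fit versus DMSO baseline.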

[8] = biological target: human CYP2A6, CYP2A6 (gene 1548) (UniProt P11509); test: NVS_ADME_hCYP2A6: NovaScreen (NVS) CYP450-related Enzyme Activity (ADME) Assay for human CYP2A6 (AID 2283099; active means hit-call score of the fitted dose curve at least 0.9, where 1 is the maximum)
Sequence of human CYP2A6, CYP2A6 (gene 1548) (P11509 whole entry, looked up): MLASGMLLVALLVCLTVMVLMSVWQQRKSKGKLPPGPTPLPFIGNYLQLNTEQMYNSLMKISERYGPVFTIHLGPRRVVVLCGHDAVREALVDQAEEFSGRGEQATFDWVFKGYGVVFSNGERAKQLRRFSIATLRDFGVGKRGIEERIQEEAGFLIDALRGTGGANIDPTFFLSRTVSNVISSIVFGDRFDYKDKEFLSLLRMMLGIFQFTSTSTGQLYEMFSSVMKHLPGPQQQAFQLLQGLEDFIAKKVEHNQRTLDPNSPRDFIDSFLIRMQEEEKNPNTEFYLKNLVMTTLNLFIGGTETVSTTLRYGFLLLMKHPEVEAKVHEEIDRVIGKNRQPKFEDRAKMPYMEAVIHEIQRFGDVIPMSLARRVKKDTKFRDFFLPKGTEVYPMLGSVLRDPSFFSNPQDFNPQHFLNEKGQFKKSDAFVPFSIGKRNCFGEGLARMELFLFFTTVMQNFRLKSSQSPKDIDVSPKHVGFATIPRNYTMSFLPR
How it was run: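 Cell-free fluorescence readout of recombinant human CYP2A6 expressed in insect cells, read 0.5 h after dosing; loss of signal versus acetonitrile negative control. Primary screen in duplicate at 10 uM; actives re-run in concentration-response up to 20 uM.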

[9] = biological target: human CYP2B6, CYP2B6 (gene 1555) (UniProt P20813); test: NVS_ADME_hCYP2B6: NovaScreen (NVS) CYP450-related Enzyme Activity (ADME) Assay for human CYP2B6 (AID 2283101; active means hit-call score of the fitted dose curve at least 0.9, where 1 is the maximum)
Sequence of human CYP2B6, CYP2B6 (gene 1555) (P20813 whole entry, looked up): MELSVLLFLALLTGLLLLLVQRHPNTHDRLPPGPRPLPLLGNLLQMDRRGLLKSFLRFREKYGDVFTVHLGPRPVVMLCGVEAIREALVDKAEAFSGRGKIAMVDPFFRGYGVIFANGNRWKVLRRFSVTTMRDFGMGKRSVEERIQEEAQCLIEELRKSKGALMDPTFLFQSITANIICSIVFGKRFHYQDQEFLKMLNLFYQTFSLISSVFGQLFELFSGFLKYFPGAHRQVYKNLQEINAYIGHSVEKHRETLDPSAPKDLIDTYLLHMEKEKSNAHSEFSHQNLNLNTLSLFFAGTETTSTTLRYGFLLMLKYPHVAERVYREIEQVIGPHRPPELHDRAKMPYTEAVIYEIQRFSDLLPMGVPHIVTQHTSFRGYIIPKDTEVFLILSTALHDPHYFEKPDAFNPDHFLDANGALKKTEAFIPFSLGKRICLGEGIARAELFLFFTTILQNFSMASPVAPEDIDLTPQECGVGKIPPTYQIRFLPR
How it was run: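 Recombinant protein, specific fluorescent substrate, read at 1 h post-dosing. Primary: single 10 uM, duplicate; follow-up: concentration series. Activity = signal loss vs acetonitrile baseline, with positive and negative controls on every plate.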

[10] = biological target: human CYP19A1, CYP19A1 (gene 1588) (UniProt P11511); test: NVS_ADME_hCYP19A1: NovaScreen (NVS) CYP450-related Enzyme Activity (ADME) Assay for human CYP19A1 (AID 2283098; active means hit-call score of the fitted dose curve at least 0.9, where 1 is the maximum;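 on AC50: potency for inhibitors seen as loss of fluorescent enzyme signal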)
Sequence of human CYP19A1, CYP19A1 (gene 1588) (P11511 whole entry, looked up): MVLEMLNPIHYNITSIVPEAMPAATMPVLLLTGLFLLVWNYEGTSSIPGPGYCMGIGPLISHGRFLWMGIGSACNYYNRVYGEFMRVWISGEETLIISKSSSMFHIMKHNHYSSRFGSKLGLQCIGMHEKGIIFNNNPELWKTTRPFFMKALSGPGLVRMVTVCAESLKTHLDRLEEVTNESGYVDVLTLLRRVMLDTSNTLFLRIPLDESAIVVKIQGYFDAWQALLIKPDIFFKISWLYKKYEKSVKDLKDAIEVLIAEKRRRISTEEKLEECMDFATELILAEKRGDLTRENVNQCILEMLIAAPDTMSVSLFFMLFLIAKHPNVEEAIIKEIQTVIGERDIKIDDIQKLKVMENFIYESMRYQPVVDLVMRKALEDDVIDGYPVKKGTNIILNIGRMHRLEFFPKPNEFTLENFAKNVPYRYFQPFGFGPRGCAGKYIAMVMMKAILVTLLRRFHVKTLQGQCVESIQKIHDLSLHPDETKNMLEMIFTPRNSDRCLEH
How it was run: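 Recombinant enzyme in a cell-free format, read 0.5 h after dosing by fluorescence from a fluorogenic substrate. Loss of signal was fitted against acetonitrile as baseline. Primary screen in duplicate at 10 uM, actives then tested in concentration series.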

Measured: AC50

Sequence of E-selectin (Homo sapiens) (P16581 whole entry, looked up): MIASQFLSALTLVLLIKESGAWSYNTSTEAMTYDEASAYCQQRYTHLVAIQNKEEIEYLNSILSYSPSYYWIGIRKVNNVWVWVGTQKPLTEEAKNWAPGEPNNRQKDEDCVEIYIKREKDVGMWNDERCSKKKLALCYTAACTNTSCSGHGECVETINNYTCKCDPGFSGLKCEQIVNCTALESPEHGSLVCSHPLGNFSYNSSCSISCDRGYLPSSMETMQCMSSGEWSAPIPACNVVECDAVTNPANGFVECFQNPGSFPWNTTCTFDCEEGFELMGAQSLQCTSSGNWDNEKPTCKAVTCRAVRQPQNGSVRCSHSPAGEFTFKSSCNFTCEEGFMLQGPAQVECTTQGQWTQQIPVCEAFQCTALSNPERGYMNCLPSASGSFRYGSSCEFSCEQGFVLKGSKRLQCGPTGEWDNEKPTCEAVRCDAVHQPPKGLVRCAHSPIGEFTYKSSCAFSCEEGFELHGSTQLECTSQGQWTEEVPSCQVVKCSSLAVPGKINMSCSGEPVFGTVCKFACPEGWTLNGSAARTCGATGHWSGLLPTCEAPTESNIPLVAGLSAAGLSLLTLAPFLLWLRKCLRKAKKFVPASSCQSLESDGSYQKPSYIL

O=C1CCCCCCCCCCC1
not listed: [8] | [9] | [10]
inactive: all other assays above

O=C(O)C(F)(F)C(F)(F)C(F)(F)C(F)(F)C(=O)O
not listed: [8] | [9] | [10]
inactive: all other assays above

Cc1ccc([N+](=O)[O-])cc1N
active: [2] 5.91 µM | [8] 10 µM | [9] 2.51 µM
not listed: [10]
inactive: all other assays above

CC=C(C)C=CC=C(C)C
active: [1] 2.58 µM | [2] 23.4 µM | [5] 6.5 µM | [6] 26.5 µM
inactive: [3] | [4] | [7]

Cc1c(O)cccc1O
active: [4] 31 µM | [6] 31 µM
inactive: [1] | [2] | [3] | [5] | [7]

Cc1ccc(C)c(OCCCC(C)(C)C(=O)O)c1
active: [10] 15.6 µM

CC(C)[N+](C)(CCOC(=O)C1c2ccccc2Oc2ccccc21)C(C)C
not listed: [8] | [9] | [10]
inactive: all other assays above

C=CC(=O)OCC(C)OCC(C)OCC(C)OC(=O)C=C (stereo not given)
active: [1] 10.5 µM | [2] 5.5 µM | [3] 20 µM | [4] 5.29 µM | [5] 3.14 µM | [6] 2.88 µM | [7] 21.6 µM

CCCCC(CC)COS(=O)(=O)O (stereo not given)
inactive: [10]

O=C(O)c1ccc2c(c1)C(=O)OC2=O
inactive: [10]

CCN1CN(CC)CN(CC)C1
active: [6] 36.3 µM
not listed: [8] | [9] | [10]
inactive: all other assays above

C1CNCCN1
not listed: [8] | [9] | [10]
inactive: all other assays above

CC(C)C(=O)OCCc1ccccc1
not listed: [8] | [9] | [10]
inactive: all other assays above

C=CC(=O)NCOCCCC
not listed: [8] | [9] | [10]
inactive: all other assays above

CCCC(CC)c1ccccc1 (stereo not given)
active: [10] 10.4 µM

CCNc1nc(NC(C)(C)C)nc(OC)n1
active: [2] 8.44 µM
not listed: [8] | [9] | [10]
inactive: all other assays above

CCOC(=O)/C=C\C(=O)OCC
active: [2] 20 µM
not listed: [8] | [9] | [10]
inactive: all other assays above

O=C1CCCCCCCCCCCN1
not listed: [8] | [9] | [10]
inactive: all other assays above

CCCCCCOC(=O)CCCCC(=O)OCCCCCC
not listed: [8] | [9] | [10]
inactive: all other assays above

CC(C)c1cccc(C(C)C)c1N
not listed: [8] | [9] | [10]
inactive: all other assays above

Oc1ccccc1Cc1ccccc1O
not listed: [8] | [9] | [10]
inactive: all other assays above

CCCCCCCCCCCC(=O)N(C)CC(=O)O
not listed: [8] | [9] | [10]
inactive: all other assays above

CCCCCCCCCCCC(C)=O
active: [1] 31.1 µM | [2] 33.3 µM | [4] 32 µM | [5] 33.8 µM | [6] 34 µM
inactive: [3] | [7]

Oc1ccc(/C=C/c2cc(O)cc(O)c2)cc1
active: [6] 20 µM
not listed: [8] | [9] | [10]
inactive: all other assays above

Clc1cc(Cl)c(Cl)c(Cl)c1Cl
not listed: [8] | [9] | [10]
inactive: all other assays above

CC(Cl)COP(=O)(OCC(C)Cl)OCC(C)Cl (stereo not given)
not listed: [8] | [9] | [10]
inactive: all other assays above

Nc1nc(N)nc(-c2ccccc2)n1
not listed: [8] | [9] | [10]
inactive: all other assays above

Nc1cccc(N)n1
not listed: [8] | [9] | [10]
inactive: all other assays above

CCCCCC1=CCCC1=O
not listed: [8] | [9] | [10]
inactive: all other assays above

C=CCCCCCCCCC=O
not listed: [8] | [9] | [10]
inactive: all other assays above

Nc1ccc(C(=O)O)cc1
not listed: [8] | [9] | [10]
inactive: all other assays above

O=C(OCc1ccccc1)c1ccc(O)cc1
active: [10] 4.08 µM

CC(c1cc(C(C)(C)C)cc(C(C)(C)C)c1O)c1cc(C(C)(C)C)cc(C(C)(C)C)c1O
active: [6] 5.29 µM
not listed: [8] | [9] | [10]
inactive: all other assays above

CC(C)CCCCCOC(=O)CS
not listed: [8] | [9] | [10]
inactive: all other assays above
